Assay [1] in a line: qHTS for identification of novel therapeutic agents for treatment of microphthalmiaassociated transcription factor (MiT) renal cell carcinoma (RCC) (AID 1963991).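 On z-score: curves scaled with 100% = DMSO viability and 0% = empty wells.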 The following applies: CellTiter-Glo, 48 h; for z-score: stronger effect = lower value. A digest of the protocol:
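UOK109/UOK124/UOK145 (TFE3 fusions, three partners); 500 cells/well; MIPE v4.0, 1912 cpds, 11 conc.; 48 h, 37 C; CellTiter-Glo, 15 min RT; lum. Norm.: DMSO 100%, empty 0%.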
(Quantitative high-throughput screening tests each substance at several concentrations.)

Assay [2] can be described thus: qHTS drug screen for cell cycle checkpoint inhibitors in PARPi-resistant BRCA-mutant ovarian cancer cell lines. (AID 1963452). The following applies: PEO1/OlaR viability, CellTiter-Glo luminescence, 96 h; for Z-AUC: stronger effect = lower value. An outline of the steps: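 PEO1, PEO4 and PEO1/OlaR ovarian cancer cells, 600 per well, exposed 96 h at 37C to a dilution series. Viability read by CellTiter-Glo luminescence, normalized to DMSO and empty wells; activity summarized as Z-AUC.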

Setting [3] is: TFE3-RCC UOK109 viability, measured here: UOK109 Z-AUC.
Setting [4] is: TFE3-RCC viability, measured here: UOK124 Z-AUC.
The mark [5] stands for this setting: TFE3-RCC viability, measured here: UOK145 Z-AUC.
Setting [6] is: measured here: PEO1 parental Z-AUC.

Records with an inconclusive call do not appear. Calls of active or inactive are those of the source. The call rests on the fitted dose curve.
Potency means the concentration at half of the fitted maximal effect.

With `NC1CC1c1ccccc1` (stereo unspecified), the z-score in assay [1] (setting [3]) amounted to 0.891; in assay [1] (setting [4]), 0.509; in assay [1] (setting [5]), 0.821.

With `CC(C)N(CCNC(=O)CN1CCCC1=O)C(C)C`, the z-score came to 0.955 in assay [1] (setting [3]), 0.437 in assay [1] (setting [4]) and 0.681 in assay [1] (setting [5]).

For `Oc1ccc2c3c1O[C@H]1c4[nH]c5c(c4C[C@@]4(O)[C@@H](C2)N(CC2CC2)CC[C@]314)C[C@@]1(O)[C@H]2Cc3ccc(O)c4c3[C@@]1(CCN2CC1CC1)[C@H]5O4`, the figures for the z-score in assay [1] (setting [3]), in assay [1] (setting [4]) and in assay [1] (setting [5]) were 0.682, 0.462 and 0.385, respectively.

Take `COc1cc([C@@H]2c3cc4c(cc3[C@@H](O)C3COC(=O)C32)OCO4)cc(OC)c1O` (stereo partly specified): the Z-AUC in assay [2] was -0.729 (inactive); in assay [2] (setting [6]), -0.507; in assay [2] (measured here: PEO4 Z-AUC), -1.03. Besides, the Potency in assay [1] (TFE3-RCC UOK109 viability) is 41.8 nM (active). Besides, the figures for the z-score in assay [1] (setting [3]), in assay [1] (setting [4]) and in assay [1] (setting [5]) were -1.65, -1.93 and -1.12, respectively.

With `O=C(Nc1ccncc1)C(=O)c1cn(Cc2ccc(Cl)cc2)c2ccccc12`, the Z-AUC in assay [2] is -0.51 (inactive); in assay [2] (setting [6]) it was -1.11; in assay [2] (measured here: PEO4 Z-AUC), -0.872. The Potency in assay [1] (TFE3-RCC UOK109 viability) is 469 nM (active). Moreover, the z-score is -1.08 in assay [1] (setting [3]), -1.43 in assay [1] (setting [4]) and -1.01 in assay [1] (setting [5]).

`C1=C2CCCN[C@H]2[C@@H]2C[C@H]1[C@@H]1CCCCN1C2`: the z-score was -0.0816 in assay [1] (setting [3]), 0.828 in assay [1] (setting [4]) and 0.304 in assay [1] (setting [5]).

Turning to `O=S(=O)(F)Cc1ccccc1`, the Z-AUC in assay [2] is -0.434 (inactive); in assay [2] (setting [6]), -0.355; in assay [2] (measured here: PEO4 Z-AUC), 0.278. For the same molecule, the results for the z-score in assay [1] (setting [3]), in assay [1] (setting [4]) and in assay [1] (setting [5]) were 0.128, -1.89 and 0.531, respectively.

`CCCC[N+]1(C)[C@H]2CC(OC(=O)[C@H](CO)c3ccccc3)C[C@H]1[C@H]1O[C@H]12` (stereo partly specified): the Z-AUC in assay [2] is 1.48 (inactive); in assay [2] (setting [6]), 1.34; in assay [2] (measured here: PEO4 Z-AUC), 1.36. For the same molecule, the z-score in assay [1] (setting [3]) worked out at 0.529; in assay [1] (setting [4]), 0.336; in assay [1] (setting [5]), 0.453.

Turning to `CCN1C[C@]2(OC(=O)c3ccccc3NC(C)=O)CC[C@H](OC)[C@@]34[C@H]5CC6[C@@H](OC)C[C@](O)(C(C[C@@H]23)[C@@H]14)[C@@]5(O)[C@@H]6OC`, the figures for the Z-AUC in assay [2], in assay [2] (setting [6]) and in assay [2] (measured here: PEO4 Z-AUC) were 0.577 (inactive), 1.09 and 1.24, respectively. For the same molecule, the z-score in assay [1] (setting [3]) was 0.543; in assay [1] (setting [4]) it was 0.783; in assay [1] (setting [5]) it was 0.781.

With `CC[C@@]1(O)C(=O)OCc2c1cc1n(c2=O)Cc2cc3ccccc3nc2-1`, the Potency in assay [2] was 38.9 nM (active); in assay [1] (TFE3-RCC UOK109 viability), 590 nM (active). The Z-AUC in assay [2] (setting [6]) is -2.44; in assay [2] (measured here: PEO4 Z-AUC) it was -1.71. Also, the values for the z-score in assay [1] (setting [3]), in assay [1] (setting [4]) and in assay [1] (setting [5]) were -1.89, -3.04 and -3.18, respectively.

Take `CC1=NN=C(c2ccc(N)cc2)c2cc3c(cc2C1)OCO3`: the values for the z-score in assay [1] (setting [3]), in assay [1] (setting [4]) and in assay [1] (setting [5]) were 0.644, 0.871 and 0.714, respectively.

Consider `c1ccc2c(CN3CCNCC3)cccc2c1`, for which the Z-AUC in assay [2] was -0.771 (inactive); in assay [2] (setting [6]) it was -0.119; in assay [2] (measured here: PEO4 Z-AUC), -0.706. Further, the z-score is 0.545 in assay [1] (setting [3]), 0.291 in assay [1] (setting [4]) and 0.833 in assay [1] (setting [5]).

On to `C[C@]12CC[C@@H]3[C@@H](CCC4=CC(=O)CC[C@@H]43)[C@@H]1CC[C@@H]2OC(=O)CCc1ccccc1`, for which the Z-AUC in assay [2] was -0.102 (inactive); in assay [2] (setting [6]), -0.728; in assay [2] (measured here: PEO4 Z-AUC), -0.686. The z-score was 0.952 in assay [1] (setting [3]), 0.605 in assay [1] (setting [4]) and -2.12 in assay [1] (setting [5]).

On to `O=C1C=CC[C@@H]2[C@H]3CCCN4CCC[C@@H](CN12)[C@@H]34`, for which the Z-AUC is 0.0265 (inactive) in assay [2], 1.52 in assay [2] (setting [6]) and 0.946 in assay [2] (measured here: PEO4 Z-AUC).

`CC(N[C@H]1C[C@H]1c1ccccc1)c1ccc2c(c1)OCCO2` (stereo partly specified): the results for the z-score in assay [1] (setting [3]), in assay [1] (setting [4]) and in assay [1] (setting [5]) were 0.542, 0.0589 and 0.597, respectively.

As for `CCc1c(C(=O)C(N)=O)c2c(OCC(=O)O)cccc2n1Cc1ccccc1`, the values for the Z-AUC in assay [2], in assay [2] (setting [6]) and in assay [2] (measured here: PEO4 Z-AUC) were 0.107 (inactive), 0.125 and 0.188, respectively. The z-score is -0.00568 in assay [1] (setting [3]), 0.644 in assay [1] (setting [4]) and -1.8 in assay [1] (setting [5]).

With `COc1ccc2c(c1)[C@]13CCCCC1C(C2)N(C)CC3` (stereo partly specified), the z-score was -0.129 in assay [1] (setting [3]), 0.851 in assay [1] (setting [4]) and 0.444 in assay [1] (setting [5]).

The record behind these values is PubChem BioAssay (NCATS).
